Data reported in the supplement of paper PMC11732987, “Enantioselective OTUD7B fragment discovery through chemoproteomics screening and high-throughput optimisation” (Communications Chemistry, 2025).

Legend:
Assay in all cases: log2 ratio of Biotin-Ahx-Ub-VS probe labelling (compound/DMSO); higher = less target engagement, active = hit call of the paper (q ≤ 0.05, log2 ratio ≤ -1)
Details in all cases: treatment time: 3 h
[1] = compound: CCC1N(CCc2sccc12)C(=O)CCl
Summary of the method: (§1)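 HEK293T lysate (495 µg per sample, in Tris/CHAPS/IGEPAL buffer with protease inhibitors) was treated in triplicate with compound at 50 or 200 µM or with DMSO for 3 h. It was then treated with Biotin-Ahx-Ub-VS (0.5 µM final) for 1 h. Labelled DUBs were NeutrAvidin-enriched, digested with LysC and trypsin, and run by diaPASEF LC-MS/MS. Median-normalised label-free quantities gave average log2 ratios compound/DMSO by unpaired t-test, using proteins with ≥2 unique peptides.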

[2] = compound: CN1c2ccccc2C(CS1(=O)=O)NC(=O)CCl
Summary of the method: as §1

[3] = compound: Cl.ClCC(=O)N1CCc2ncncc2C1
Summary of the method: as §1

[4] = compound: Cl.Cn1ncc2C(CCCc12)NC(=O)CCl
Summary of the method: as §1

[5] = compound: ClCC(=O)NC1CCOc2ccccc12
Summary of the method: as §1

[6] = compound: ClCC(=O)NC1CCCc2ccccc12
Summary of the method: (§2)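 HEK293T lysate (495 µg per sample, in Tris/CHAPS/IGEPAL buffer with protease inhibitors) was treated in triplicate with compound over a concentration series or DMSO for 3 h, then with Biotin-Ahx-Ub-VS (0.5 µM final) for 1 h. Labelled DUBs were NeutrAvidin-enriched, digested with LysC and trypsin, and run by diaPASEF LC-MS/MS. Spectronaut label-free protein quantities were global-median-normalised. Values are average log2 ratios compound/DMSO from an unpaired t-test, using proteins with ≥2 unique peptides.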

[7] = compound: ClCC(=O)N[C@@H]1CCCc2ccccc12
Summary of the method: as §2

[8] = compound: ClCC(=O)N[C@H]1CCCc2ccccc12
Summary of the method: as §2

[9] = compound: CCC1N(CCc2cc(OC)c(Cl)cc12)C(=O)CCl
Summary of the method: as §1

[10] = compound: CCCC1N(CCc2cc(OC)c(OC)cc12)C(=O)CCl
Summary of the method: as §1

Measured: log2 ratio of Biotin-Ahx-Ub-VS probe labelling

USP10 (UniProt Q14694)
Sequence of UniProt Q14694 (Q14694 whole entry): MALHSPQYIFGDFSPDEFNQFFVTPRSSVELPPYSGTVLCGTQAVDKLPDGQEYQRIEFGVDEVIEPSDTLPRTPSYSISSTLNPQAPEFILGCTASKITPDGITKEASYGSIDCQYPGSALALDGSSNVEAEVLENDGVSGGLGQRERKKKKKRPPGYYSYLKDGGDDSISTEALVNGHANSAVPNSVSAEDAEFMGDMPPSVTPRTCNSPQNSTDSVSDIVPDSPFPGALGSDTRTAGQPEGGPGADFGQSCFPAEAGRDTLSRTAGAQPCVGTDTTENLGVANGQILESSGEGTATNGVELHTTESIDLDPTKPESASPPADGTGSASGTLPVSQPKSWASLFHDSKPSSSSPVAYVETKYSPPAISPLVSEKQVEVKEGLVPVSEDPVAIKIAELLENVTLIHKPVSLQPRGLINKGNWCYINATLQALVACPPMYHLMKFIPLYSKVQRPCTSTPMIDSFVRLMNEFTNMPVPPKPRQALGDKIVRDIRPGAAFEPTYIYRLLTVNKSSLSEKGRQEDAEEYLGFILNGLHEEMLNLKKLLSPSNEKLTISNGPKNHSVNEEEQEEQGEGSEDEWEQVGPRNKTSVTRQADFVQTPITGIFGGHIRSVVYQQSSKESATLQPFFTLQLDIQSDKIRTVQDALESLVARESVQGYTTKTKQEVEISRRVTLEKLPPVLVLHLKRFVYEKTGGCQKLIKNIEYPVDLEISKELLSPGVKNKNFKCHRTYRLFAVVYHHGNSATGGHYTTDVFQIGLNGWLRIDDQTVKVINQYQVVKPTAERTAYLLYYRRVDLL
inactive: [1]; compound concentration: 50uM -0.19 | [1]; compound concentration: 200uM -0.0252 | [2]; compound concentration: 50uM -0.181 | [2]; compound concentration: 200uM -0.0808 | [3]; compound concentration: 50uM -0.0803 | [3]; compound concentration: 200uM -0.275 | [4]; compound concentration: 50uM -0.122 | [4]; compound concentration: 200uM 0.147 | [5]; compound concentration: 50uM 0.0122 | [5]; compound concentration: 200uM 0.0383 | [6]; compound concentration: 0.78uM -0.0342 | [6]; compound concentration: 1.56uM -0.0587 | [6]; compound concentration: 3.13uM -0.0649 | [6]; compound concentration: 6.25uM -0.0649 | [6]; compound concentration: 12.5uM -0.132 | [6]; compound concentration: 25uM -0.0689 | [6]; compound concentration: 50uM -0.0491 | [6]; compound concentration: 100uM -0.183 | [6]; compound concentration: 200uM -0.0607 | [7]; compound concentration: 0.78uM -0.0933 | [7]; compound concentration: 1.56uM -0.139 | [7]; compound concentration: 3.13uM -0.0782 | [7]; compound concentration: 6.25uM -0.0824 | [7]; compound concentration: 12.5uM -0.0687 | [7]; compound concentration: 25uM -0.0178 | [7]; compound concentration: 50uM 0.00497 | [7]; compound concentration: 100uM -0.08 | [7]; compound concentration: 200uM -0.0678 | [8]; compound concentration: 0.78uM -0.0203 | [8]; compound concentration: 1.56uM -0.0495 | [8]; compound concentration: 3.13uM -0.0618 | [8]; compound concentration: 6.25uM -0.0539 | [8]; compound concentration: 12.5uM 0.0103 | [8]; compound concentration: 25uM -0.0249 | [8]; compound concentration: 50uM -0.0723 | [8]; compound concentration: 100uM 0.0262 | [8]; compound concentration: 200uM -0.109 | [9]; compound concentration: 50uM -0.0451 | [9]; compound concentration: 200uM -0.029 | [10]; compound concentration: 50uM -0.317 | [10]; compound concentration: 200uM -0.194

UniProt Q8TE49
Sequence of UniProt Q8TE49 (Q8TE49 whole entry): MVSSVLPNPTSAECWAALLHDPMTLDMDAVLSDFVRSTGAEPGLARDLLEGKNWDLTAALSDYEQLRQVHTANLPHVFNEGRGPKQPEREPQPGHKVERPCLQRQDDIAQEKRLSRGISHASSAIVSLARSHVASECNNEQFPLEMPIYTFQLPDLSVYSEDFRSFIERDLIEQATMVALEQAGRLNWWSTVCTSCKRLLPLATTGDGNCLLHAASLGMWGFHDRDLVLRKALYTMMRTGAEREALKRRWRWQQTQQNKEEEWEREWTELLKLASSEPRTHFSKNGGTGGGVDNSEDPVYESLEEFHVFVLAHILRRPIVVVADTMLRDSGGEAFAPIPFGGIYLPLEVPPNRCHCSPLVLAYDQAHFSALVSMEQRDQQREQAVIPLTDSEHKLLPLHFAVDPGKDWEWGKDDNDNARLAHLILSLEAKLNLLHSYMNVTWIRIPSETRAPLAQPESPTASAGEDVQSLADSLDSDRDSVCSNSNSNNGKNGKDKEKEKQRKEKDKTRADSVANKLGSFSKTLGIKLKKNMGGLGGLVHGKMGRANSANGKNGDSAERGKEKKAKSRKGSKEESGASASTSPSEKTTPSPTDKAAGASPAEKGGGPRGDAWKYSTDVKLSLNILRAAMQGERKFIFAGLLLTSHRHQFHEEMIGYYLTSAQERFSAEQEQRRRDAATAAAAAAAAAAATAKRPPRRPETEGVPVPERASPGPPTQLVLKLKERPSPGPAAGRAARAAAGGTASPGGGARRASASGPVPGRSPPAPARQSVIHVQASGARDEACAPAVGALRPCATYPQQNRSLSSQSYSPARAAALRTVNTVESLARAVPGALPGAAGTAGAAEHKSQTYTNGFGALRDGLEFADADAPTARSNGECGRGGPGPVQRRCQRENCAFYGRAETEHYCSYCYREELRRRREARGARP
inactive: [1]; compound concentration: 50uM -0.281 | [1]; compound concentration: 200uM -0.466 | [3]; compound concentration: 50uM -0.364 | [5]; compound concentration: 50uM -0.839 | [7]; compound concentration: 0.78uM -0.577 | [7]; compound concentration: 1.56uM -0.173 | [7]; compound concentration: 3.13uM -0.995 | [7]; compound concentration: 12.5uM -0.347 | [7]; compound concentration: 25uM -0.135 | [7]; compound concentration: 100uM -0.0704 | [8]; compound concentration: 0.78uM -1.04 | [8]; compound concentration: 12.5uM -0.835 | [9]; compound concentration: 50uM 0.126 | [10]; compound concentration: 50uM -0.481 | [10]; compound concentration: 200uM -1.23
active: [2]; compound concentration: 50uM -1.25 | [2]; compound concentration: 200uM -2.71 | [3]; compound concentration: 200uM -1.55 | [4]; compound concentration: 50uM -2.22 | [4]; compound concentration: 200uM -2.78 | [5]; compound concentration: 200uM -1.23 | [6]; compound concentration: 0.78uM -1.71 | [6]; compound concentration: 1.56uM -1.79 | [6]; compound concentration: 3.13uM -1.77 | [6]; compound concentration: 6.25uM -1.34 | [6]; compound concentration: 12.5uM -1.27 | [6]; compound concentration: 25uM -2.03 | [6]; compound concentration: 50uM -2.39 | [6]; compound concentration: 100uM -2.75 | [6]; compound concentration: 200uM -3.99 | [7]; compound concentration: 6.25uM -1.72 | [7]; compound concentration: 50uM -1.33 | [7]; compound concentration: 200uM -1.69 | [8]; compound concentration: 1.56uM -1.6 | [8]; compound concentration: 3.13uM -1.78 | [8]; compound concentration: 6.25uM -1.41 | [8]; compound concentration: 25uM -2.19 | [8]; compound concentration: 50uM -2.93 | [8]; compound concentration: 100uM -3.39 | [8]; compound concentration: 200uM -3.55 | [9]; compound concentration: 200uM -1.15

UniProt Q9UGI0
Sequence of UniProt Q9UGI0 (Q9UGI0 whole entry): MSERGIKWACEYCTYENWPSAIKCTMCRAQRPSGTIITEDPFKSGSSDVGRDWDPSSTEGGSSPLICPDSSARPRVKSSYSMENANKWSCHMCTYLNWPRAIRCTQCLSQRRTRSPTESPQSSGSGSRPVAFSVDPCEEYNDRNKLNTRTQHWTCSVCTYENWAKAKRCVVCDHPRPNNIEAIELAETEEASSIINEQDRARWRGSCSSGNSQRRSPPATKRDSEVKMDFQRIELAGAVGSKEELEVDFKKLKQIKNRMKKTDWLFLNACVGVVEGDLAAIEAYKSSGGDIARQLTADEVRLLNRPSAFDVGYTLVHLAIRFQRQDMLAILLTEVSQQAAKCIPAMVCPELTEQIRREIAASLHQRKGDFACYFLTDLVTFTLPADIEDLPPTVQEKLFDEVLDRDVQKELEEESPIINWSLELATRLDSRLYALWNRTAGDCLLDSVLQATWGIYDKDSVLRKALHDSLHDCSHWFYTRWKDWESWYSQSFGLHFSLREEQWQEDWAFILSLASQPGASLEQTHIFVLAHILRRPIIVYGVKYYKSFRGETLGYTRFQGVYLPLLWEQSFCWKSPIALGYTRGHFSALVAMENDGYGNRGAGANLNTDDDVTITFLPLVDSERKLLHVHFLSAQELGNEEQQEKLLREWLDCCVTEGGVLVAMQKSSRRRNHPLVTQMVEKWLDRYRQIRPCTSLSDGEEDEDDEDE
inactive: [1]; compound concentration: 50uM -0.292 | [1]; compound concentration: 200uM -0.203 | [2]; compound concentration: 50uM -0.406 | [2]; compound concentration: 200uM 0.104 | [3]; compound concentration: 50uM -0.538 | [3]; compound concentration: 200uM -0.31 | [4]; compound concentration: 50uM -0.202 | [4]; compound concentration: 200uM 0.279 | [5]; compound concentration: 50uM 0.0945 | [5]; compound concentration: 200uM -0.4 | [6]; compound concentration: 0.78uM -0.0262 | [6]; compound concentration: 1.56uM 0.0502 | [6]; compound concentration: 3.13uM -0.0706 | [6]; compound concentration: 6.25uM 0.0502 | [6]; compound concentration: 12.5uM 0.00734 | [6]; compound concentration: 25uM -0.073 | [6]; compound concentration: 50uM -0.0421 | [6]; compound concentration: 100uM -0.161 | [6]; compound concentration: 200uM -0.304 | [7]; compound concentration: 0.78uM 0.0537 | [7]; compound concentration: 1.56uM -0.0707 | [7]; compound concentration: 3.13uM 0.111 | [7]; compound concentration: 6.25uM -0.134 | [7]; compound concentration: 12.5uM -0.0472 | [7]; compound concentration: 25uM -0.0247 | [7]; compound concentration: 50uM -0.136 | [7]; compound concentration: 100uM -0.218 | [7]; compound concentration: 200uM -0.262 | [8]; compound concentration: 0.78uM -0.114 | [8]; compound concentration: 1.56uM 0.117 | [8]; compound concentration: 3.13uM -0.00437 | [8]; compound concentration: 6.25uM -0.00155 | [8]; compound concentration: 12.5uM -0.143 | [8]; compound concentration: 25uM -0.115 | [8]; compound concentration: 50uM 0.0192 | [8]; compound concentration: 100uM -0.022 | [8]; compound concentration: 200uM -0.133 | [9]; compound concentration: 50uM -0.0637 | [9]; compound concentration: 200uM -0.0883 | [10]; compound concentration: 50uM -0.0341 | [10]; compound concentration: 200uM -0.418

USP24 (UniProt Q9UPU5)
Sequence of UniProt Q9UPU5 (Q9UPU5 whole entry): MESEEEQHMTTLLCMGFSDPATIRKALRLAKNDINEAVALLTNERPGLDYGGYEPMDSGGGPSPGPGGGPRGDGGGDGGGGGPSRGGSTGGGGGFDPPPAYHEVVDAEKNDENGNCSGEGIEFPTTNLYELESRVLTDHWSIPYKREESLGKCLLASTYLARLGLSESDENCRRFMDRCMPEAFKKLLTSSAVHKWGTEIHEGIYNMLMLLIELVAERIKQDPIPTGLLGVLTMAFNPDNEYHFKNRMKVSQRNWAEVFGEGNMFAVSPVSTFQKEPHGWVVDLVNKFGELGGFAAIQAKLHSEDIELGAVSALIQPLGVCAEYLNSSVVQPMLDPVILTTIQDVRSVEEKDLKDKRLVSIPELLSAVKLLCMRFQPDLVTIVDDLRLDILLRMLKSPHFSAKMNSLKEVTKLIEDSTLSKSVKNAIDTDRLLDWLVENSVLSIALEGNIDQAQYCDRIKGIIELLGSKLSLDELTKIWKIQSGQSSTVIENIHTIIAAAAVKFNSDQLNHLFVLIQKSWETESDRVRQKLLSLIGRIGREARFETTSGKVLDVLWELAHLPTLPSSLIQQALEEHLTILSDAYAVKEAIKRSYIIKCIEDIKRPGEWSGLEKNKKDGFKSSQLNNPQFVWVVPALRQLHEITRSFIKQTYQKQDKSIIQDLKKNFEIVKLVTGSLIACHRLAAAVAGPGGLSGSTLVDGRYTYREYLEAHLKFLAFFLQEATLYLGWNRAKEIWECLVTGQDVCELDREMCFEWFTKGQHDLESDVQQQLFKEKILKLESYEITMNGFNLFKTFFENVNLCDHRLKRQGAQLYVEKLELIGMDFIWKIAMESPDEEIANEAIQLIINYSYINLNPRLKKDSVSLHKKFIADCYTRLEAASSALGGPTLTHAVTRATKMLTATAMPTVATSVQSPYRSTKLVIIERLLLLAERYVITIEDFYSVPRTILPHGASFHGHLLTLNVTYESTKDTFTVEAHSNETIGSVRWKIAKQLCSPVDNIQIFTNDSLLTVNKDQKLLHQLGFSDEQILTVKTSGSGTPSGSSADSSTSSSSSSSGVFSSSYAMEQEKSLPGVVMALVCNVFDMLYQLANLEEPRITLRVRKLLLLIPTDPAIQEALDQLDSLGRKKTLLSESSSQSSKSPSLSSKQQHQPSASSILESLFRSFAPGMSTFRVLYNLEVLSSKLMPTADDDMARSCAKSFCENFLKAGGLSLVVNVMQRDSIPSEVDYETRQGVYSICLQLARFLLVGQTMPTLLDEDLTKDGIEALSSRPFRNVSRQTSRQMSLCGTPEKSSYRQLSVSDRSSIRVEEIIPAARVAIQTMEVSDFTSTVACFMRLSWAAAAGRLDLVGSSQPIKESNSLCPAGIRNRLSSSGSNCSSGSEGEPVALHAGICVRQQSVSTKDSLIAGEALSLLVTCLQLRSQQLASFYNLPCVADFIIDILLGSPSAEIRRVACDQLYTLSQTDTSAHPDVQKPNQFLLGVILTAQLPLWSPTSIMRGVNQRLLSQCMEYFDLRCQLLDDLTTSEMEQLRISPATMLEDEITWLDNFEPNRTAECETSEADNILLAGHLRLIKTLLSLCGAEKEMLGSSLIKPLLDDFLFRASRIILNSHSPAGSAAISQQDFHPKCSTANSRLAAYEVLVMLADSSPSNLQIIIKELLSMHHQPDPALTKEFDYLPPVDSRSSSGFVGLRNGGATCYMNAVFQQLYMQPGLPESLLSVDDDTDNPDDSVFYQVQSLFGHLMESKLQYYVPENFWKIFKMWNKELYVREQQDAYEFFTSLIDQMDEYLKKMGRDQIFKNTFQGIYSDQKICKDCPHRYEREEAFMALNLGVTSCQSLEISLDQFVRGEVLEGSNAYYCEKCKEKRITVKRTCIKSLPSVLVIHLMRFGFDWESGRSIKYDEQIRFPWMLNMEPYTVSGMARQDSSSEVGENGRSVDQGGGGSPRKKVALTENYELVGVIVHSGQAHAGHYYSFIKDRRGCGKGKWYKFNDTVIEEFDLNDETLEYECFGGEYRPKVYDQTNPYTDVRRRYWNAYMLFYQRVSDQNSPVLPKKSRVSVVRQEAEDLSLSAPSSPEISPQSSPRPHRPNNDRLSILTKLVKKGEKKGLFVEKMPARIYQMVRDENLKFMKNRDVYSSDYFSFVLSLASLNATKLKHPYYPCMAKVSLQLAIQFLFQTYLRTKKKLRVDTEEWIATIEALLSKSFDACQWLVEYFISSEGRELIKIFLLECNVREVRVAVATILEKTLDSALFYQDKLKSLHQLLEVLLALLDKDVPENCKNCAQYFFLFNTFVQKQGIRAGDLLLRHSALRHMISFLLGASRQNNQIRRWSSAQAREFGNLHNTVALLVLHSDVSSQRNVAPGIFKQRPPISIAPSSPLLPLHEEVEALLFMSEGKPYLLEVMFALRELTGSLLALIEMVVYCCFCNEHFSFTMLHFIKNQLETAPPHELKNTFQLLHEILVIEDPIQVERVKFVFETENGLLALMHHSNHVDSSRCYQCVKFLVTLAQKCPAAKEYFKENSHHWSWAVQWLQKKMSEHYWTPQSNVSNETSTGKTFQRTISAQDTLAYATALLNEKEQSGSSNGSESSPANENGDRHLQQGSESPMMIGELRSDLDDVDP
active: [1]; compound concentration: 200uM -1.29 | [9]; compound concentration: 200uM -1.37 | [10]; compound concentration: 200uM -1.41
inactive: [1]; compound concentration: 50uM -0.392 | [2]; compound concentration: 50uM -0.121 | [2]; compound concentration: 200uM -0.347 | [3]; compound concentration: 50uM 0.151 | [3]; compound concentration: 200uM -0.708 | [4]; compound concentration: 50uM 0.209 | [4]; compound concentration: 200uM -0.13 | [5]; compound concentration: 50uM 0.141 | [5]; compound concentration: 200uM -0.46 | [6]; compound concentration: 0.78uM -0.028 | [6]; compound concentration: 1.56uM 0.0284 | [6]; compound concentration: 3.13uM -0.0886 | [6]; compound concentration: 6.25uM -0.0483 | [6]; compound concentration: 12.5uM -0.117 | [6]; compound concentration: 25uM -0.177 | [6]; compound concentration: 50uM -0.175 | [6]; compound concentration: 100uM -0.0863 | [6]; compound concentration: 200uM -0.2 | [7]; compound concentration: 0.78uM -0.148 | [7]; compound concentration: 1.56uM -0.0805 | [7]; compound concentration: 3.13uM -0.0521 | [7]; compound concentration: 6.25uM -0.105 | [7]; compound concentration: 12.5uM -0.0644 | [7]; compound concentration: 25uM -0.126 | [7]; compound concentration: 50uM -0.193 | [7]; compound concentration: 100uM -0.134 | [7]; compound concentration: 200uM -0.343 | [8]; compound concentration: 0.78uM -0.009 | [8]; compound concentration: 1.56uM -0.013 | [8]; compound concentration: 3.13uM -0.0452 | [8]; compound concentration: 6.25uM -0.0162 | [8]; compound concentration: 12.5uM -0.088 | [8]; compound concentration: 25uM -0.093 | [8]; compound concentration: 50uM -0.0741 | [8]; compound concentration: 100uM -0.151 | [8]; compound concentration: 200uM -0.346 | [9]; compound concentration: 50uM -0.366 | [10]; compound concentration: 50uM -0.409
